According to PubChem BioAssay:
Active and inactive are the calls of the source. Unless noted, how the calls were made is not given here.

Columns and labels:
[1] = anti-His antibody binders, primary screen, artefact control for SMM control protein annotation, biochemical, small-molecule microarray, 635 nm fluorescence (AID 1128); conditions: anti-His Alexa647 antibody binding, higher = more signal;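 further: score merges feature fluorescence with signal-to-noise for each printed compound spot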
[2] = system: Human papillomavirus type 1a E7 protein (residues 1-88); assay: HPV1a E7 small-molecule binders, primary screen, biochemical, small-molecule microarray, residues 1-88, 635 nm (AID 1129); conditions: small-molecule microarray binding, fluorescence 635 nm; higher = more signal
[3] = target: Focal adhesion kinase 1 (Homo sapiens) (UniProt Q05397); assay: small-molecule microarray binders of FAK, primary screen, biochemical, 635/667 nm fluorescence, BSA, DTT (AID 1130); conditions: PTK2 binding, 635 nm fluorescence, higher = more signal;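 further: composite of spot emission at 667 nm and signal to noise over triplicate slides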
Chain of Focal adhesion kinase 1 (Homo sapiens) (Q05397 whole entry, looked up): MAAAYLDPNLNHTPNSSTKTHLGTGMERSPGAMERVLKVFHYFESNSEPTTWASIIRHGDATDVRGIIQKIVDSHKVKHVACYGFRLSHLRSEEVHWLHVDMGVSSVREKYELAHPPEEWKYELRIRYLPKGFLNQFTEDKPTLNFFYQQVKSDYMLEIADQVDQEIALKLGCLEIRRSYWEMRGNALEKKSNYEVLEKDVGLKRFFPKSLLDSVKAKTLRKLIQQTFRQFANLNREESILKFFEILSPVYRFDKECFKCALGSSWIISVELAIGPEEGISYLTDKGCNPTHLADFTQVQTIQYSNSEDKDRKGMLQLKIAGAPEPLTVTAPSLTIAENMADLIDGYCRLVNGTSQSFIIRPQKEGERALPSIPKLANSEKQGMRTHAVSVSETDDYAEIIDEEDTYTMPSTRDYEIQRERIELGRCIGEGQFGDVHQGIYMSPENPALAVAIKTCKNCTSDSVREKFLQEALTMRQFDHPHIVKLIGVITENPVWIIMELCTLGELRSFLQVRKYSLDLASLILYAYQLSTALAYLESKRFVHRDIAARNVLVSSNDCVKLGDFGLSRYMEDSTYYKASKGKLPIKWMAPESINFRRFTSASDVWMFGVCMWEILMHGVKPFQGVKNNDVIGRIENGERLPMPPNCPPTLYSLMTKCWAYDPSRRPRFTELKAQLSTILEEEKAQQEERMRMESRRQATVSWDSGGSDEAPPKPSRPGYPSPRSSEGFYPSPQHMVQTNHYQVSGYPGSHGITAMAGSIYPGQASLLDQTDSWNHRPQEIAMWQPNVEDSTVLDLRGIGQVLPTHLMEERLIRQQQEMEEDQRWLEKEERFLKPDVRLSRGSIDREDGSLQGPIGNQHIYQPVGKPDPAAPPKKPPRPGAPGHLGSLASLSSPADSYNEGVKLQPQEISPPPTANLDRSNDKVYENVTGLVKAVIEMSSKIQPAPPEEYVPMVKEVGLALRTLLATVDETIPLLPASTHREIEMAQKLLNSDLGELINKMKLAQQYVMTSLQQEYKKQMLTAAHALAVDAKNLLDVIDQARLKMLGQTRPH

[4] = system: Fibrinogen (Alexa647-labelled); assay: fibrinogen binders on compound microarrays, profiling panel, artefact control for SMM control-protein annotation, biochemical, small-molecule microarray, 635/667 nm fluorescence (AID 1131); conditions: fibrinogen-A647 binding fluorescence, higher = more signal;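 further: z-score merges 667 nm fluorescence with per-spot signal-to-noise over triplicate slides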
[5] = target: Follistatin (Homo sapiens) (UniProt P19883); assay: follistatin binders on small-molecule microarrays, primary screen, biochemical, small-molecule microarray, 635/667 nm fluorescence (AID 1132); conditions: FST binding, 635 nm fluorescence, higher = more signal
Chain of Follistatin (Homo sapiens) (P19883 whole entry, looked up): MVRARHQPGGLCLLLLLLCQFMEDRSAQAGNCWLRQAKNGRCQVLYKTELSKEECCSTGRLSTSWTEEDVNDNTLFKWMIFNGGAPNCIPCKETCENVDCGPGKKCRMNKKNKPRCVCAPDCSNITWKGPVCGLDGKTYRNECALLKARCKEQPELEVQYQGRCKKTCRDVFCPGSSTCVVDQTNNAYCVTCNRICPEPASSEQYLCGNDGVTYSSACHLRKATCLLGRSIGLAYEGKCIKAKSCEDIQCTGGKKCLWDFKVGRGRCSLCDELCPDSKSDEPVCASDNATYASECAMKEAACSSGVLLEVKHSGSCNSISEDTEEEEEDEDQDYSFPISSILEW

[6] = target: Fibroblast growth factor 2 (Homo sapiens) (UniProt P09038); assay: FGF2 binders on small-molecule microarrays, primary screen, biochemical, small-molecule microarray, 635/667 nm fluorescence (AID 1133); conditions: small-molecule microarray binding, FGF2, fluorescence 635/667; higher = more signal
Chain of Fibroblast growth factor 2 (Homo sapiens) (P09038 whole entry, looked up): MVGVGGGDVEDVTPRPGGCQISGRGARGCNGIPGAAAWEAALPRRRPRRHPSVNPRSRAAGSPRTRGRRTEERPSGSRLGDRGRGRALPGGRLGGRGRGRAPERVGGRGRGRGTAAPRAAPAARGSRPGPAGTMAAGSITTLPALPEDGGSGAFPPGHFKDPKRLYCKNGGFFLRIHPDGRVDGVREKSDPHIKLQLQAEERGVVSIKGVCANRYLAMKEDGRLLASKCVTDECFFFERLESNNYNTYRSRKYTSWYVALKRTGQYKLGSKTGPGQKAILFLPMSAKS

[7] = mitochondrial membrane potential change in A549 cells, profiling panel, cell-based, JC-1 fluorescence, basal, 24 h, 100 nL (AID 1138); conditions: higher = more signal;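 further: A549 lung adenocarcinoma cells under basal conditions with no added stimulus; test concentration not given here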
Lefty1 = Lefty1 binders on small-molecule microarrays, primary screen, biochemical, small-molecule microarray, 635/667 nm fluorescence (AID 1139); conditions: small-molecule microarray binding, fluorescence 635/667; higher = more signal
[8] = system: wheat germ agglutinin (Triticum aestivum), Alexa647-labelled; assay: wheat germ agglutinin binders on compound microarrays, profiling panel, artefact control for SMM control-protein annotation, biochemical, small-molecule microarray, 635/667 nm fluorescence (AID 1140); conditions: WGA-A647 binding, 635 nm fluorescence, higher = more signal;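 further: score merges 667 nm feature emission with signal to noise over triplicate slides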
[9] = target: Luciferin 4-monooxygenase (Photinus pyralis) (UniProt P08659); assay: firefly luciferase enzyme inhibitors, primary screen, biochemical, luminescence, purified enzyme, 2006 set (AID 1141); conditions: SteadyGlo luminescence, 30 min, higher = more signal, called active from +8 up or from −8 down;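 further: cell-free assay with purified firefly luciferase at 100 ng per well in PBS; test concentration not given here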
Chain of Luciferin 4-monooxygenase (Photinus pyralis) (P08659 whole entry, looked up): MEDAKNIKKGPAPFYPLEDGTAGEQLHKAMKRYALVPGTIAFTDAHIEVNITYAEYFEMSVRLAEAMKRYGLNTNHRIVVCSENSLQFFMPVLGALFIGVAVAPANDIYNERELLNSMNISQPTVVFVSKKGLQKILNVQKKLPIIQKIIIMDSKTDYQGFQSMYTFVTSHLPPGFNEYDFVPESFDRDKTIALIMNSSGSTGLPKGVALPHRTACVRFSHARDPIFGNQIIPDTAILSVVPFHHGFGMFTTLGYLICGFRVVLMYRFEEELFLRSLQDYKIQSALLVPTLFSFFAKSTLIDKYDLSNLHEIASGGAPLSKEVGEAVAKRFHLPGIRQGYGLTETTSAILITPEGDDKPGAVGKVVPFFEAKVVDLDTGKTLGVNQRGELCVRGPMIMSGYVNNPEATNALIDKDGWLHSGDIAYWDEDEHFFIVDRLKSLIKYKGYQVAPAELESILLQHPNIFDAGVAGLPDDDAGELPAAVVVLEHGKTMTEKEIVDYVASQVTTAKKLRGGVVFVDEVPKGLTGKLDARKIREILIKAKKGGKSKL

[10] = system: Wnt5a (protein binding on small-molecule microarray); assay: Wnt5a binders on small-molecule microarray, primary screen, biophysical, 635/667 nm fluorescence (AID 1142); conditions: 635 nm fluorescence, higher = more signal;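 further: fluorescence read at 667 nm with signal to noise per printed feature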
[11] = cell viability in Huh7 cells, primary screen, cytotoxicity control for HCV replication inhibitor project, CellTiter-Glo luminescence, basal, 48 h (AID 1143); conditions: Huh7 HCV replicon, higher = more signal, called active from +8 up or from −8 down;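 further: Huh7 hepatoma cells carrying a hepatitis C replication reporter with no stimulus; test concentration not given here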
[12] = P. aeruginosa biofilm formation inhibitors, primary screen, PAO1 strain, BacTiter-Glo luminescence, LB-PBS (AID 1144); conditions: 12 h, higher = more signal
[13] = CREB reporter modulators without forskolin, primary screen, cell-based, PC12, CRE-LacZ reporter, unstimulated (AID 1145); conditions: no forskolin, luminescence, 4.5 h, higher = more signal, called active from +8 up or from −8 down
[14] = CREB reporter modulators under forskolin, primary screen, cell-based, PC12, CRE-LacZ reporter, forskolin-stimulated (AID 1146); conditions: luminescence, 4.5 h, higher = more signal, called active from +8 up or from −8 down;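 further: PC12 cells with 6xCRE LacZ reporter stimulated by forskolin 10 µM; beta-galactosidase reporter signal reflecting CREB driven transcription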
[15] = target: Streptavidin (Streptomyces avidinii) (UniProt P22629); assay: streptavidin binders on small-molecule microarray, primary screen, artefact control for SMM compound annotation, biophysical, 635/667 nm fluorescence (AID 1147); conditions: streptavidin binding, higher = more signal;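 further: signal reflects streptavidin binding to arrayed compounds as a control protein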
Chain of Streptavidin (Streptomyces avidinii) (P22629 whole entry, looked up): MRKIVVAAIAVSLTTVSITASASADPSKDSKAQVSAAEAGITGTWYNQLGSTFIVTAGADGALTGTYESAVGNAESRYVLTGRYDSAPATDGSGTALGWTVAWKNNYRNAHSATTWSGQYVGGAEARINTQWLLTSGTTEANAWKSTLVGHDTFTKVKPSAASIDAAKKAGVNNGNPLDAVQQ

[16] = small-molecule binders of probe aInhba, primary screen, biochemical, small-molecule microarray, 635/667 nm fluorescence (AID 1148); conditions: higher = more signal;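 further: score merges 667nm spot fluorescence with signal-to-noise for antibody binding to printed compounds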
Torsin-1A (Homo sapiens) [17] = target: Torsin-1A (Homo sapiens) (UniProt O14656); assay: torsin A binders from cell lysate, primary screen, small-molecule microarray, wild-type, 635/667 nm (AID 1149); conditions: COS7 hTOR1A-WT lysate, 635 nm fluorescence, higher = more signal
Chain of Torsin-1A (Homo sapiens) (O14656 whole entry, looked up): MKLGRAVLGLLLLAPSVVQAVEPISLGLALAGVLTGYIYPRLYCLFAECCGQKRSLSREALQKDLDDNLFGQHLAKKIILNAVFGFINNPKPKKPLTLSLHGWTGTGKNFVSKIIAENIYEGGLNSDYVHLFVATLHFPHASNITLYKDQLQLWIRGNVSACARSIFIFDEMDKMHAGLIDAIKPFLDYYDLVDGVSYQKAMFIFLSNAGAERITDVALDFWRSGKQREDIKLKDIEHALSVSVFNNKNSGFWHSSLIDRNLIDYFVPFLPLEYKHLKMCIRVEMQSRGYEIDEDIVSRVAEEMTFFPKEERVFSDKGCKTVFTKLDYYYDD

Torsin-1A (Homo sapiens) [18] = target: Torsin-1A (Homo sapiens) (UniProt O14656); assay: small-molecule binders of mutant TOR1A in lysate, primary screen, cell lysate, small-molecule microarray, COS7 lysate, 635/667 nm fluorescence (AID 1150); conditions: COS7 hTOR1A mutant lysate, 635 nm fluorescence, higher = more signal;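 further: score pools 667 nm emission and signal to noise measuring lysate protein binding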
[19] = system: Sonic hedgehog protein (Shh); assay: small-molecule binders of Shh protein, primary screen, biochemical, small-molecule microarray, 635/667 nm fluorescence (AID 1151); conditions: small-molecule microarray binding, 635 nm fluorescence; higher = more signal;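 further: Shh protein binding to compounds spotted on small-molecule microarray slides; score combines spot fluorescence intensity with signal-to-noise across triplicate slides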

SMILES | composite z-score [1] | composite z-score [2] | composite z-score [3] | composite z-score [4] | composite z-score [5] | composite z-score [6] | z-score [7] | composite z-score (Lefty1) | composite z-score [8] | z-score [9] | composite z-score [10] | z-score [11] | z-score [12] | z-score [13] | z-score [14] | composite z-score [15] | composite z-score [16] | composite z-score (Torsin-1A (Homo sapiens) [17]) | composite z-score (Torsin-1A (Homo sapiens) [18]) | composite z-score [19]
C=CC[C@@]1(C(=O)NCCN2CCOCC2)N=C(c2ccc(OCCCO)cc2)O[C@@H]1c1ccccc1CN=[N+]=[N-] | 2.83 | 1.23 | 0.269 | 0.216 | 0.898 | -0.224 | 0.127 | -0.0903 | 1 | -3.74 (inactive) | 0.13 | -4.2 (inactive) | -0.557 (inactive) | 0.526 (inactive) | -1.22 (inactive) | 0.349 | -0.197 | 0.598 | 1.16 | -0.0578
C=C[C@H](C)[C@H](O)c1ccc(OCCO)cc1 | -0.151 | -1.55 | 0.151 | -2.74 | -0.74 | -1.2 | 0.145 | -0.91 | -0.89 | -24.9 (active) | -0.965 | -1.45 (inactive) | 0.733 (inactive) | -0.272 (inactive) | 0.0034 (inactive) | -1.29 | -0.209 | -2.73 | -1.99 | -0.773
COc1cc2c(cc1O)C(c1ccc(CN3CCCC3)cc1)N(Cc1sc3ccccc3c1Cl)CC2 (stereo not given) | 0.423 | -0.18 | 0.0344 | 0.455 | 1.03 | 1.17 | -0.763 | 0.501 | 0.421 | 1.14 (inactive) | 0.0746 | -3.63 (inactive) | -0.0323 (inactive) | 0.416 (inactive) | 0.821 (inactive) | 0.706 | -0.292 | 0.834 | 0.309 | 0.436
CCCC[C@@H]1C[C@H]1[C@@H](NC(=O)c1ccco1)c1ccccc1 | -0.172 | -1 | -0.107 | -1.82 | -1.64 | -2.17 | 0.542 | -1.06 | -0.0439 | 0.771 (inactive) | -0.609 | -2.87 (inactive) | 0.0548 (inactive) | 0.783 (inactive) | -0.787 (inactive) | -1.27 | -0.258 | -3.91 | -1.3 | -1.88
C=CCNC(=O)[C@H]1[C@@H]2C(=O)O[C@@H](c3ccccc3)[C@@H](c3ccccc3)N2[C@@H](c2ccc(OCCO)cc2)[C@]12C(=O)N(C(=O)OCCOC)c1ccc(C#CC3(O)CCCCCC3)cc12 | 0.632 | 1.21 | 1.32 | 0.888 | 1.36 | 1.58 | 0.208 | 1.47 | 0.777 | -1.86 (inactive) | 0.558 | -2.88 (inactive) | -0.148 (inactive) | 0.761 (inactive) | 0.309 (inactive) | 0.37 | 0.569 | 1.79 | 0.907 | 1.65
COc1ccc(C(=O)Nc2cccc(CN3C(=O)[C@@]4(O[C@@H](CC(=O)N5Cc6ccccc6C[C@H]5CO)[C@H]([Si](C)(C)c5ccc(OC)cc5)[C@H]4C)c4ccccc43)c2)cc1 | 1.37 | 0.86 | 0.469 | 0.622 | 1.13 | 1.25 | 0.68 | 1.57 | 0.29 | -1.52 (inactive) | 0.209 | -5.04 (inactive) | -0.473 (inactive) | 4.45 (inactive) | -0.534 (inactive) | 0.395 | -0.0095 | 0.726 | 0.488 | 2.06
C=C(/C(=C/C[C@@H](OC(=O)c1ccncc1)c1ccc(CO)o1)c1cc(C(=O)OC)ccc1OC)C(C)C | 1.02 | 1.23 | 0.317 | 0.415 | 1.09 | 1.3 | 0.375 | 1.24 | 0.553 | -4.24 (inactive) | 0.569 | -0.82 (inactive) | -0.0553 (inactive) | 8.87 (active) | 3.69 (inactive) | 0.229 | 0.0633 | 1.24 | 0.946 | 1.2
CC(=O)NCCCC[C@@H]1NC(=O)[C@@H]2C[C@H](C(=O)NCCCCCC[N+](C)(C)C)[C@H](c3cccc(OCCO)c3)N2C1=O | 2.89 | 1.17 | 0.202 | 0.416 | 1.39 | 1.69 | -0.972 | 1.26 | 0.548 | 0.364 (inactive) | 0.505 | -0.134 (inactive) | -0.445 (inactive) | -0.947 (inactive) | -0.75 (inactive) | -0.206 | -0.0425 | 0.964 | 1.43 | 2.04
O=C1C2C=CC(C(O)CCc3ccccc3)N(Nc3ccccc3)C2C(=O)N1c1ccccc1 (stereo not given) | 1.89 | 1.23 | 0.477 | 0.889 | 0.471 | -0.464 | -0.411 | 0.38 | 1.44 | -0.0874 (inactive) | 0.742 | 0.267 (inactive) | -0.857 (inactive) | 0.819 (inactive) | -0.0219 (inactive) | 2.32 | 0.372 | 0.143 | 0.82 | -0.365
CCCNC(=O)[C@@]1(c2ccc([N+](=O)[O-])cc2)CC(=O)N(CC23CC4CC(CC(C4)C2)C3)[C@@H]1c1ccc(CO)cc1I | 1.02 | 1.08 | 1.19 | -0.0329 | 0.541 | 0.753 | 1.04 | -0.462 | 0.519 | -0.1 (inactive) | 0.572 | -5.46 (inactive) | 0.468 (inactive) | 0.234 (inactive) | 0.299 (inactive) | 0.131 | 0.834 | 0.253 | 0.55 | 0.825
CC(C)C(=C=CC[C@H](O)c1ccccc1OCCO)CCO | 0.526 | 0.0618 | 0.101 | 0.217 | 0.0251 | 0.465 | 0.205 | 0.653 | 0.417 | 0.27 (inactive) | -0.0207 | -0.334 (inactive) | 0.00427 (inactive) | 2.14 (inactive) | 1.49 (inactive) | -0.366 | -0.101 | -0.0451 | 0.408 | 0.569
